# Data taken from ChEMBL document CHEMBL3988442, “University of Dundee, Small-Polar-MMV Screening Library” (2021).
# For some assays here: Entries with a potency or affinity are not part of this list.
# Experiments:
# Parameters in all cases: scale not given: direction of the effect not stated beside the values
# [1] = molecular target: Protein translocase subunit SecA (Escherichia coli (strain K12)) (UniProt P10408); assay: Assay to Identify E. coli SecA ATPase Inhibitors; assay type: functional; conditions: 30 µM
# [2] = molecular target: T1, Ubiquitin-activating enzyme e1, putative (Leishmania donovani (strain BPK282A1)) (UniProt E9BSI1); assay: Leishmania donovani Ubiquitin Activating Enzyme (LdE1); assay type: functional; conditions: 30 µM
# T1 sequence (whole entry): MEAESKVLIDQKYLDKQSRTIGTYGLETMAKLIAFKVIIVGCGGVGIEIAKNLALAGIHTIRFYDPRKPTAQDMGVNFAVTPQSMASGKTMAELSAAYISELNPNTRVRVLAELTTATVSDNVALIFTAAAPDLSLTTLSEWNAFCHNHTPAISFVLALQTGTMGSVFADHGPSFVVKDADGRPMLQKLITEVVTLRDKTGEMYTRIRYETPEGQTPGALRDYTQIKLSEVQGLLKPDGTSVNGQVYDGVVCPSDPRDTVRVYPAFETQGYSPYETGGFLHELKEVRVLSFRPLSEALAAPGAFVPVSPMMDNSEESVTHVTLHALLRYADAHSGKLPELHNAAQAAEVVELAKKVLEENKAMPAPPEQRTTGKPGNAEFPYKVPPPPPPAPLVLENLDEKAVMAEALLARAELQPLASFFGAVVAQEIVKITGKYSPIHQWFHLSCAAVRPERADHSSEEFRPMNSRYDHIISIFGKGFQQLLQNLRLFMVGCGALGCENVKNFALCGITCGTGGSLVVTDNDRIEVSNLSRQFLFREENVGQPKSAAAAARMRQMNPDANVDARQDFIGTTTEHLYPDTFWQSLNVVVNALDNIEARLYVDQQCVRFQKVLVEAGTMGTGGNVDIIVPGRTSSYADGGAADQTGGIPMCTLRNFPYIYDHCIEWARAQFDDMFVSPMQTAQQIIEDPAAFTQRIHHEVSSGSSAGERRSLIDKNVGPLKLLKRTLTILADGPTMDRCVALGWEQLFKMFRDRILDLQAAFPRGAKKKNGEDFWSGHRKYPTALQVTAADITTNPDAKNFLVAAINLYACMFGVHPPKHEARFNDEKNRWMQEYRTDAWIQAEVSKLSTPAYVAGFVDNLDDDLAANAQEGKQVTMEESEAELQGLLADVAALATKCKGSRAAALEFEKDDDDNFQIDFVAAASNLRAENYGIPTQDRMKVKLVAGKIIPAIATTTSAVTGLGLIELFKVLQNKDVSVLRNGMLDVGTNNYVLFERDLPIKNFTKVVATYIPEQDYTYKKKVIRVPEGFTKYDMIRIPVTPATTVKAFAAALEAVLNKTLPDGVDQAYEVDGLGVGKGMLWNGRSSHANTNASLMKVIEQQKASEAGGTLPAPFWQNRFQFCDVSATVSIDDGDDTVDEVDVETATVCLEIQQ
# [3] = molecular target: AMP-activated protein kinase, AMPK (Homo sapiens) (UniProt P54646+O43741+P54619+Q9UGJ0+Q9Y478+Q13131+Q9UGI9); assay: AMP-dependent Kinase enzyme assay. An in vitro enzyme assay that detects ADP turnover that is directly proportional to AMPK activity. This uses naive AMPK that is activated during the assay with MK-8722; assay type: functional; conditions: 30 µM
# [4] = molecular target: Sialic acid-binding Ig-like lectin 9 (Homo sapiens) (UniProt Q9Y336); assay: Hs-Siglec9 ALPHAscreen SOP 20170721; conditions: 10 µM
# Trypanosoma cruzi = assay: Trypanosoma cruzi phosphomannomutase and mannose-1-phosphate guanylyltransferase assay; assay type: functional; conditions: 10 µM
# [5] = molecular target: T2, Arginase-2, mitochondrial (Homo sapiens) (UniProt P78540); assay: in vitro enzyme assay to detect the production of urea directly proportional to the activity of Arginase II; assay type: functional; conditions: 33.3 µM; also: in the data most compounds retested in dose-response had high values
# T2 sequence (whole entry): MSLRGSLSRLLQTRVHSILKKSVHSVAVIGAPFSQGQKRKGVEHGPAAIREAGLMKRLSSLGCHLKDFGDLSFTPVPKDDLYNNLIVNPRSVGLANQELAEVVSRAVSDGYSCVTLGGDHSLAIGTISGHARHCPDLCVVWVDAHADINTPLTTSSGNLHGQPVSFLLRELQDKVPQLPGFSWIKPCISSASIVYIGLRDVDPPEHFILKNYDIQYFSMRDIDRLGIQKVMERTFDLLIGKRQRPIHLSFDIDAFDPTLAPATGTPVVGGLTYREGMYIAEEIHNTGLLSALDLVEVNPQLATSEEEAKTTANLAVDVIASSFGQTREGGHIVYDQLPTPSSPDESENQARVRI
# [6] = molecular target: T3, Proteasome subunit beta (Trypanosoma cruzi) (UniProt O96673); assay: Trypanosoma cruzi proteasome chymotrypsin-like activity (TcProtChymo) assay.; also: in the data most compounds retested in dose-response had high values; assay type: functional; conditions: 9.37 µM
# T3 sequence (whole entry): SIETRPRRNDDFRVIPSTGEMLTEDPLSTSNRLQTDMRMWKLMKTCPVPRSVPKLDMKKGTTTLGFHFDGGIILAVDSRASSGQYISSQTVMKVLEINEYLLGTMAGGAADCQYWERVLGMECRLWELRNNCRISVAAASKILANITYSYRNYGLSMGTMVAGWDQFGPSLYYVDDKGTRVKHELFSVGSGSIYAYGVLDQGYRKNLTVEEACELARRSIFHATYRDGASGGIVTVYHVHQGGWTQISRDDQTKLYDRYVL
# Homo sapiens = organism: Homo sapiens; assay: To identify inhibition of the IFN signalling (Jak-Stat) pathway via expression of an eGFP reporter gene under the control of an IFN-stimulated response element (ISRE) containing MxA promoter.; assay type: functional; conditions: 30 µM
# [7] = molecular target: T4, Tyrosyl-tRNA synthetase, putative (Trypanosoma cruzi (strain CL Brener)) (UniProt Q4DSP6); assay: Trypanosoma cruzi tyrosyl tRNA synthetase (TcYRS) _High Tyrosine SOP; assay type: functional; conditions: 30 µM; also: in the data most compounds retested in dose-response had high values
# T4 sequence (whole entry): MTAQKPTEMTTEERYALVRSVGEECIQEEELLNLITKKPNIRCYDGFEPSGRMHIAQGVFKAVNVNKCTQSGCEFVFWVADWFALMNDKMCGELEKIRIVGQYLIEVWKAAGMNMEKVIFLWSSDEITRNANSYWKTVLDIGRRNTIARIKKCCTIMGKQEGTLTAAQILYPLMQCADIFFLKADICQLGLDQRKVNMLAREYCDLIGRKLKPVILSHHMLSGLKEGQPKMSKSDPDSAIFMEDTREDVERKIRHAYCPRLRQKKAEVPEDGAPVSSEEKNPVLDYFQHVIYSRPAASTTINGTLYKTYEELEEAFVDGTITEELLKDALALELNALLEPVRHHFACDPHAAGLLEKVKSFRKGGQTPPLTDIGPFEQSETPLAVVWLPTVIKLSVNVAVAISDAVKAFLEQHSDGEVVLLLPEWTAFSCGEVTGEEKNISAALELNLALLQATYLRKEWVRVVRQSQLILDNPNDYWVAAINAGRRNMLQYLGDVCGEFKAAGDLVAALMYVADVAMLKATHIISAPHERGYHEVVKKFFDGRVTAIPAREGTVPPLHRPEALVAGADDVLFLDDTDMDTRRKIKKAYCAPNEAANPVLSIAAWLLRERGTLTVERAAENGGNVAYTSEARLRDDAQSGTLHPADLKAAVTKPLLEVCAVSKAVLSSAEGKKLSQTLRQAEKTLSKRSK
# [8] = molecular target: T4, Tyrosyl-tRNA synthetase, putative (Trypanosoma cruzi (strain CL Brener)); assay: Trypanosoma cruzi tyrosyl tRNA synthetase (TcYRS) SOP; assay type: functional; conditions: 30 µM
# [9] = molecular target: Chromo domain-containing protein 1 (Saccharomyces cerevisiae (strain ATCC 204508 / S288c) (Baker's yeast)) (UniProt P32657); assay: ScCHD-1 Enzyme Inhibition Assay; assay type: functional; conditions: 30 µM; also: in the data most compounds retested in dose-response had high values
# Sequence of Chromo domain-containing protein 1 (Saccharomyces cerevisiae (strain ATCC 204508 / S288c) (Baker's yeast)) (P32657 whole entry, the tested form may be a part): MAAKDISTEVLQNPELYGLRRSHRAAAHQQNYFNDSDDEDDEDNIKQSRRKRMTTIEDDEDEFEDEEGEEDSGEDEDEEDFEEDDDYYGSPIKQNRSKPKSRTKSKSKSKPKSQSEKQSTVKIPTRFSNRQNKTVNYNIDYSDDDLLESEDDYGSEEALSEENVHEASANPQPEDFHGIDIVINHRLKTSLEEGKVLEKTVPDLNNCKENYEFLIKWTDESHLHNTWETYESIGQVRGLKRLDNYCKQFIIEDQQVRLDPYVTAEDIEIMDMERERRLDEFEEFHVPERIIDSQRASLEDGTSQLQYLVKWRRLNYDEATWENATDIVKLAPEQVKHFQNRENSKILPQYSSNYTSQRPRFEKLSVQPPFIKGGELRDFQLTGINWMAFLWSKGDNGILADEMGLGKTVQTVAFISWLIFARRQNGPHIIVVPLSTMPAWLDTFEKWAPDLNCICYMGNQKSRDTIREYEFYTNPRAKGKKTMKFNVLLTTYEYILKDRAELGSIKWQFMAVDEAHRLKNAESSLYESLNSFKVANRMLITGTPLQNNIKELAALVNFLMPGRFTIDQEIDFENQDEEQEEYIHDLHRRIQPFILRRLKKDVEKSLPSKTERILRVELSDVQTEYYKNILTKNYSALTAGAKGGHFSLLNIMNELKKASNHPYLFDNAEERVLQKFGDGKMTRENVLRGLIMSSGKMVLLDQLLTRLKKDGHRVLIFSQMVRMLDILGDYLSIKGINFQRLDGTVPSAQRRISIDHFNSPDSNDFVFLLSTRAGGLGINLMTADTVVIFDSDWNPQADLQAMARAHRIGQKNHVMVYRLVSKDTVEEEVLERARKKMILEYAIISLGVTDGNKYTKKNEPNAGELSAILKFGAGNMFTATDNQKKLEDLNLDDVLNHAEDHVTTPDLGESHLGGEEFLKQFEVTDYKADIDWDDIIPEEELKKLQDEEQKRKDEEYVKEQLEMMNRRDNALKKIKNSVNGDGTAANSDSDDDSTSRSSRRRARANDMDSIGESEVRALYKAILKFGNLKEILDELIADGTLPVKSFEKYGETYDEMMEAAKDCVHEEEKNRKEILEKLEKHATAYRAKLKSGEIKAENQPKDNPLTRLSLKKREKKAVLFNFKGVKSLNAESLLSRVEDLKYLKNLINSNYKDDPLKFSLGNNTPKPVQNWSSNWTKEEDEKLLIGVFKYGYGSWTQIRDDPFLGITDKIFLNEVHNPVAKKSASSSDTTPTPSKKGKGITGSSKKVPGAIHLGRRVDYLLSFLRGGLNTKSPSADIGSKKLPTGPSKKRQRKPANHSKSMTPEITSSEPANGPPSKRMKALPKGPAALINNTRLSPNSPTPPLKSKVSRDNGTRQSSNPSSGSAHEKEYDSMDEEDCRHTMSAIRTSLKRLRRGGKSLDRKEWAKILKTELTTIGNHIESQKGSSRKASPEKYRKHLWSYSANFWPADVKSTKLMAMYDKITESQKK
# Sequence of Protein translocase subunit SecA (Escherichia coli (strain K12)) (P10408 whole entry): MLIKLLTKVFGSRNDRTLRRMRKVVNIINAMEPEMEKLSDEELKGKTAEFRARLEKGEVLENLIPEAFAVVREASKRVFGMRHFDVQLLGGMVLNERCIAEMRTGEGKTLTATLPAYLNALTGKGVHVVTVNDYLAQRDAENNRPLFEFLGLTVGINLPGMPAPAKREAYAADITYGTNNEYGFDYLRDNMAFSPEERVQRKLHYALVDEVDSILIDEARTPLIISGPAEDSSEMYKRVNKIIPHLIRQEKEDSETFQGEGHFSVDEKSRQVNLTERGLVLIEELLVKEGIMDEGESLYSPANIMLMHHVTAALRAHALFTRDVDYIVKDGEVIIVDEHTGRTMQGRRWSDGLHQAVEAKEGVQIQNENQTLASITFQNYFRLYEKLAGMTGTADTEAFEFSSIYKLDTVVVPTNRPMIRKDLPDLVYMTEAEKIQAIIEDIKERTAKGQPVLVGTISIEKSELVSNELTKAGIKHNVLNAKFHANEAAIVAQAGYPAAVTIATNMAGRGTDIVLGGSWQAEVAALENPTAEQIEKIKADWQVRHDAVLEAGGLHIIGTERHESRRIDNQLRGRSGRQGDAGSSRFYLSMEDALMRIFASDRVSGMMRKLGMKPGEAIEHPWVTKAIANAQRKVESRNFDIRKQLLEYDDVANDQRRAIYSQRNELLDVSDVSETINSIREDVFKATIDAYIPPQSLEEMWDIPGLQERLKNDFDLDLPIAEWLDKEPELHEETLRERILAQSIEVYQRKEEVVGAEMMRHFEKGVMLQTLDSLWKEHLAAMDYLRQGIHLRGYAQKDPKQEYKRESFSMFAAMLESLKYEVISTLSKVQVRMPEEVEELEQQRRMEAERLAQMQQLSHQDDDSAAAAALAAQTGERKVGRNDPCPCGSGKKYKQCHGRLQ
# Sequence of Sialic acid-binding Ig-like lectin 9 (Homo sapiens) (Q9Y336 whole entry): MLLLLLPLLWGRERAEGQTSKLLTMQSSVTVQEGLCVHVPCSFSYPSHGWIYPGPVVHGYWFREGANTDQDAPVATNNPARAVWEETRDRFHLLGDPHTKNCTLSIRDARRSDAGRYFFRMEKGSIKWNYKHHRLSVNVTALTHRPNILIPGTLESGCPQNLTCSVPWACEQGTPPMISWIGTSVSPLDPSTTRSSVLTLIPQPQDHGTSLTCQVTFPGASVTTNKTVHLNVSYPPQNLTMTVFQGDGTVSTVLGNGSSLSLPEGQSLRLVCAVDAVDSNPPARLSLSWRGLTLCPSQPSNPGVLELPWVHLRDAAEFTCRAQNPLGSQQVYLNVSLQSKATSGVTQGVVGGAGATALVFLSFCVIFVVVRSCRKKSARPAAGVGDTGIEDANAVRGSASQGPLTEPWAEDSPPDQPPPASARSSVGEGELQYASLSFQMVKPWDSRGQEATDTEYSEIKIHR
SMILES,Percent Effect [1],Percent Effect [2],Percent Effect [3],Percent Effect [4],Percent Effect (Trypanosoma cruzi),Percent Effect [5],Percent Effect [6],Percent Effect (Homo sapiens),Percent Effect [7],Percent Effect [8],Percent Effect [9]
OCC1CCCN1c1cc(NCCNc2ccccn2)ncn1 (configuration not stated),-3.44%,5.48%,-4.46%,-5.01%,1.18%,3.64%,20.4%,22.1%,2.15%,10%,-7.12%
Cn1cc(C2COC3(CCN(C(=O)c4ccc(F)cc4)CC3)C2)cn1 (configuration not stated),-3.35%,8.11%,6.34%,-3.51%,-2.25%,7.33%,19.9%,-15%,2.16%,17.9%,2.2%
COc1ccc(CCC(=O)N2CCCC2Cn2cc(C)cn2)cc1F (configuration not stated),-2.77%,0%,9.15%,2.46%,1.27%,4%,-2.67%,-9.57%,1.91%,2.35%,-12.9%
CCc1ccc(CN2CCC3(CC2)CNC(=O)CO3)o1,-2.61%,2.7%,1.59%,-0.0986%,1.76%,1.25%,1.77%,-14.2%,2.97%,-3.66%,-0.389%
CC(C)(C)C(=O)N1CCC(c2nc(O)cc(-c3ccccn3)n2)CC1,-0.499%,12.2%,8.91%,-7.12%,-0.79%,-5.34%,12%,11.1%,2.15%,1.3%,-8.6%
CCc1nc(CN2CCCC(NCc3cc(C)no3)C2)no1 (configuration not stated),-1.34%,-28.6%,1.07%,-1.38%,3.82%,-3.16%,5.42%,5.74%,3.81%,7.06%,-11.5%
CCOc1nnc(CN(C)CC2CCCN2c2cccnn2)s1 (configuration not stated),-2.36%,7.89%,-1.61%,-2.87%,3.41%,-8.28%,20.2%,-2.35%,3.19%,10.4%,-4.84%
COCC1c2c(cnn2CC2CC2)CCN1Cc1ccc(OC)cc1 (configuration not stated),0.566%,-5.33%,-0.782%,3.28%,-0.772%,-53.2%,9.23%,91.4%,-4.17%,2.5%,-3.58%
O=C(CN1CCc2cncnc2C1)NCCOc1ccccc1,-4.25%,21.1%,-16.1%,-13.3%,-2.33%,-12.9%,0.592%,0.604%,25.1%,25.9%,-2.98%
Cc1nn(C)c(N(C)C)c1CNCC(O)COc1ccccc1 (configuration not stated),-3.8%,5.48%,-12.3%,0.598%,4.11%,2.27%,17.4%,-13.8%,5.38%,17.5%,-1.71%
Cc1ccc(N(C)C2CCN(C(=O)c3ccsc3)CC2)nn1,-3.77%,5.2%,5.3%,11.4%,5.62%,-7.47%,10.6%,1.47%,5.83%,19.5%,-7.83%
Cc1cc(C2CCCN2C(=O)c2cc3c(s2)CCC3)on1 (configuration not stated),-6.23%,5.26%,2.83%,3.1%,6.58%,-1.92%,14.4%,-0.279%,0.49%,4.88%,-7.02%
CN1CCN(c2ncc3c(=O)n(-c4cccc(F)c4)c(=O)[nH]c3n2)CC1,0.451%,13.2%,0.333%,-0.649%,-1.27%,7.1%,18.9%,-9.16%,4.25%,10.4%,92.2%
CCC1CN(CCNC(C)=O)CCN1CCOC (configuration not stated),-0.705%,16.2%,-10.5%,-8.99%,-2.74%,-4.81%,18.2%,5.73%,7.39%,13.6%,-5.61%
COc1ncccc1NC(=O)NCC1CCS(=O)(=O)C1 (configuration not stated),-2.59%,20.8%,-3.16%,6.78%,-0.936%,-3.92%,4.22%,-12.2%,5.83%,12.2%,-8.21%
CSc1ccccc1CN1CCCn2nc(CNC(=O)N(C)C)cc2C1,-2.86%,8.22%,-6.48%,20.7%,3.13%,4.09%,6.92%,9.78%,4.3%,12.5%,97.4%
COCCc1noc(CNCC2CCCN2c2cccnn2)n1 (configuration not stated),-4.29%,18.2%,-3.94%,-5.52%,4.41%,-5.68%,20.8%,2.37%,10.5%,32.9%,-23.1%
CC1CN(Cc2nccn2C)CCN1c1ccc2nncn2n1 (configuration not stated),-5.26%,10.4%,-8.38%,12.5%,5.62%,2.85%,9.29%,7.44%,5.83%,21.9%,-9.26%
Cc1nc(N2CCN(C)CC2)ncc1C(=O)N1CCC(O)(CO)CC1,-6.99%,5.41%,51.9%,4.12%,2.25%,0.744%,0.944%,9.71%,6.45%,13.6%,-3.95%
CCOC(=O)N1CCN(c2nc(NC)c3ccccc3n2)CC1,-3.25%,4%,-1.05%,9.22%,4.52%,-5.46%,6.1%,3.01%,1.06%,5.13%,-1.69%
Cn1c(CNc2c(F)cccc2-n2cccn2)cc(=O)n(C)c1=O,-1.07%,6.94%,-4.86%,3.69%,1.46%,20.8%,6.14%,5.47%,5.26%,10.3%,-0.228%
CCc1noc(C(C)N(C)CC(=O)Nc2c(C)cccc2C)n1 (configuration not stated),1.06%,11%,6.59%,4.7%,4.31%,16.8%,8.7%,-3.6%,4.3%,15%,-7.1%
